Our source for the Potency values is PubChem BioAssay AID1508642 (National Center for Advancing Translational Sciences (NCATS), 2021).

Hit rate of the full screen: of about 43,000 compounds, about 200 (0.47%) were called active. About 12% were inconclusive and are not listed. The call rests on the fitted dose curve; in most records, active means well fitted cell-killing curve with a large enough effect; inconclusive means small, poorly fitted or top-dose-only effect, or effect the other way; inactive means flat fitted curve, though single readings scatter. The list comes from a sample in which actives are over-represented; it also holds similar structures and randomly drawn compounds. A call without a number means that no potency is given here.
Potency means the concentration at half of the fitted maximal effect.

A short description of the assay: Cell viability qHTS assay in S16 Pmp22-F2sN cells. Further: nearly all actives have a fitted effect of over 65% in size. The settings on record: S16 Pmp22-F2sN Schwann cells (luciferase reporters placed in the Pmp22 gene) viability, CellTiter-Glo, 24 h; series mostly up to 57.5 µM. An excerpt: Assay Provider: Jim Inglese Ph.D. National Center for Advancing Translational Science, National Institutes of Health, Rockville, MD CMT is a heterogeneous group of neurological disorders that affect approximately 1 in 2,500 people. In particular, the most common form of CMT, CMT1A is genetically linked to the duplication of the PMP22 gene which leads to Schwann cell overexpression, thus manifesting itself as a typical case of dose-sensitive diseases. To identify small molecule compounds that can mediate the expression of PMP22 we developed a phenotypic assay screening strategy by utilizing genome editing techniques to construct Schwann cell lines containing novel reporter technology to monitor the transcriptional or translational regulation of PMP22. For high sensitivity we use a bioluminescent reporter system embedded in the 3' UTR of the PMP22 gene (S16(c9) Pmp22-F2sN) to identify compounds that inhibit gene expression. […] We can further discriminate the effect of all transcriptionally active molecules on PMP22 translation or stability with an assay that incorporates a short NLuc peptide (HiBiT) at the C-terminus of expressed PMP22 (S16(f8) PMP22-HiBiT) allowing alpha complementation and luminescence detection of membrane-associated PMP22 protein. These assays were screened against the NCATS Sytravon Library Collection. Miniaturization of these assays to 1536-well plate format for quantitative high throughput screening (qHTS) yielded rich data sets immediately from the qHTS assay (S16(c9) Pmp22-F2sN), when compared with data from a cell viability assay (Cell TiterGlo) to identify compounds that decreased the output signals through cellular toxicity to streamline the selection process of actives for subsequent characterization using the HiBiT assay (S16(f8) PMP22-HiBiT).
Cell viability assay in S16 Pmp22-F2sN cells PROTOCOL TABLE (format as described by Inglese J, Shamu CE and Guy RK. 2007) SEQUENCE No. (e.g., 1, 2, 3, etc.); […] (e.g., Cells, Incubation, Reagent, etc.); VALUE and DESCRIPTION. 1. Cells. Add 500-1,000 cells in 4 uL in growth media (DMEM High Glucose, No Phenol Red media + 10% heat-inactivated FBS + 1% Pen/Strep supplemented media) per well into Greiner 1536-well white/solid bottom high base, TC-treated plates. 2. Compounds. Library compounds and controls added at 23nL per well, transferred by Pin Tool. 3. Incubation. Incubate plates at 37C, 5% CO2, 95% RH for 24 h. 4. Reagent. Add 3uL CellTiter-Glo per well of Greiner 1536-well plates. 5. Incubation. Incubate plates at room temperature for 15 min., protect from light. 6. Detector. FLuc luminescence measured using CCD-based camera (Viewlux). NOTES (numbers refer to Sequence numbers above; values are from representative experiments) 6. Luminescence Read: Clear filter; Exposure = 1 sec, Gain = High, Speed = Slow, Binning = 2X REFERENCES: 1. Inglese J, Shamu CE and Guy RK, Reporting data from high throughput screening of small molecule libraries, Nature Chemical Biology, 2007, 3(8): 438-441. doi.org/10.1038/nchembio0807-438 2. Yasgar A, Shinn P, Jadhav A, Auld DS, Michael S, Zheng W, Austin CP, Inglese J and Simeonov A, Compound Management for Quantitative High-Throughput Screening. J. Assoc. Lab. Auto., 2008, 13: 79-89. doi: 10.1016/j.jala.2007.12.004
Turning to `CCCSc1ncc(Cl)c(C(=O)Nc2sc3c(c2C(=O)NCCOC)CCCC3)n1`, the Potency entry is “inactive”.
For `Cc1ccc(Cn2c(=O)n(Cc3nc(-c4ccccc4)no3)c(=O)c3cc4c(cc32)OCO4)cc1` the value was “inactive”.
As for `CCc1cccc(NC(=O)CCNS(=O)(=O)c2cccc3nonc23)c1`, the Potency result is “inactive”.
For `CN(C)c1ccc(C(CNS(=O)(=O)c2cc(F)ccc2F)N2CCOCC2)cc1` (centres undefined) the value was “inactive”; for `Cc1cc(C)cc(-n2ccnc2SCC(=O)Nc2nc3ccccc3s2)c1`, “inactive”.
For `COc1ccc(CCNC(=O)CCCn2c(=O)c3ccccc3n(Cc3ccc(F)cc3Cl)c2=O)cc1OC` the value was “inactive”; for `COC(=O)c1ccccc1NC(=O)Cn1c(=O)n(-c2cccc(C(F)(F)F)c2)c(=O)c2c(C)c(C)sc21`, “inactive”; for `COc1cc(CNC(=O)c2cc3n(n2)CCCN(Cc2cccc(F)c2)C3=O)cc(OC)c1OC`, “inactive”.
Under `O=C(/C=C/c1cn(CC(O)CN2CCc3ccccc32)c2ccccc12)c1ccc(Br)cc1` (centres undefined) stands “inactive”; under `CCCNC(=O)C1CCN(c2nc3ccc(C)cc3[nH]2)CC1`, “inactive”; under `COCCNC(=O)CSc1c(C)cnc2c1c(=O)n(C)c(=O)n2C`, “inactive”.
Take `O=C(Nc1nnc(C2CC(=O)N(c3ccc(Cl)cc3)C2)s1)c1ccco1` (centres undefined): the Potency entry is “inactive”.
For `COc1ccc(S(=O)(=O)c2c(Nc3ccc(C)cc3)sc(C(=O)c3ccc(C)cc3)c2N)cc1` the value was “inactive”.
For `COc1ccc2c(c1)c(=O)c(C(=O)c1ccccc1)cn2CC(=O)Nc1ccc2c(c1)OCCO2` the value was “inactive”; for `COCCNS(=O)(=O)c1cc(-c2nn3c(C)nnc3c3ccccc23)ccc1C`, “inactive”; for `O=C(CCc1nc(CN2CCN(S(=O)(=O)c3ccc(Br)cc3)CC2)no1)N1CCCCC1`, “inactive”.
In the case of `COc1ccc(-c2onc(C)c2C)cc1S(=O)(=O)NCC1CCN(Cc2cccc(F)c2)CC1`, the Potency result is “inactive”.
For `Cc1ccc2c(=O)c(C(=O)c3ccc(F)cc3)cn(CC(=O)NC3CCCCC3)c2n1` the value was “inactive”.
On to `Cc1ccc(S(=O)(=O)n2nc(-c3ccc(Cl)cc3)nc2NCc2ccccc2)cc1`, for which the Potency result was “inactive”.
As to `CCC(Sc1nc2n[nH]c(C)c2c(=N)n1-c1ccccc1Cl)C(=O)N(CC)CC` (centres undefined), the Potency result was “inactive”.
For `COc1ccc(CCC(=O)NCc2ccc3c(c2)CCN3C(=O)c2ccc(F)cc2)cc1` the value was “inactive”; for `CC(NC(=O)CCc1cn(Cc2ccccc2Cl)c2ccccc12)c1ccccc1` (centres undefined), “inactive”; for `Cc1ccc2c(=O)c(C(=O)c3cccc(Cl)c3)cn(CC(=O)NCc3ccccc3)c2n1`, 10 µM (active).
For `COc1cccc(N2CCN(S(=O)(=O)c3cc(Br)cc4c3N(C(=O)C3CC3)CC4)CC2)c1` the value was “inactive”; for `CCc1ccccc1NC(=O)Cc1ccc(NC(=O)N2CCCCc3ccccc32)cc1`, “inactive”.
Regarding `CC(=O)c1ccc(NC(=O)COc2ccccc2-c2nc(-c3ccccc3)no2)cc1`, the Potency entry was “inactive”.
For `Cc1cc2nc(-c3ccc(NC(=O)c4cc5ccccc5o4)cc3)oc2cc1C` the value was “inactive”.
With `Cc1onc(-c2ccc(F)cc2F)c1C(=O)Nc1cccc(C(F)(F)F)c1`, the Potency result is “inactive”.
Turning to `CCN1CCN(c2ncc3c(n2)CC(c2ccccc2O)CC3=O)CC1` (centres undefined), the Potency result is “inactive”.
Under `COc1ccc(-c2nc(CN3CCC(C(=O)NCCN(CC(C)C)CC(C)C)CC3)c(C)o2)cc1OC` stands “inactive”.
For `CCOc1ccc(C2C(C(=O)Nc3ccc(Cl)cc3)=C(C)Nc3nc(C(F)(F)F)nn32)cc1` (centres undefined) the value was “inactive”; for `CCc1nc2cccnc2n1-c1ccc(CC(=O)Nc2c(C)cccc2C)cc1`, “inactive”; for `COc1ccccc1CNC(=O)c1ccc(CS(=O)c2ccccc2Cl)o1` (centres undefined), “inactive”.
Under `CCC(CC)C(=O)N1CCc2cc(OC)c(OC)cc2C1COc1ccc(F)cc1` (centres undefined) stands “inactive”.
`CCOc1cccc2c1N[C@@H](c1ccc(C(=O)O)cc1)[C@H]1CC=C[C@@H]21`: the Potency result was “inactive”.
Under `CC1CCN(C(=O)Cn2c(=O)n(-c3ccc(Cl)cc3)c(=O)c3c4c(sc32)CCC4)CC1` stands “inactive”; under `CSCCC(NS(=O)(=O)c1ccc2c(c1)oc(=O)n2C)C(=O)NCc1ccccc1` (centres undefined), “inactive”; under `CCOc1ccc(N(CC)C(=O)C2CCN(S(=O)(=O)c3cccc4nonc34)CC2)cc1`, “inactive”.
For `COc1ccccc1CNC(=O)CS(=O)(=O)c1cccc2nsnc12` the value was “inactive”; for `Cc1ccc(-c2nnc(Nc3ccc(OCC(N)=O)cc3)c3ccccc23)cc1S(=O)(=O)NCC1CCCO1` (centres undefined), “inactive”; for `Cn1ccc2cc(S(=O)(=O)N3CCCC(C(=O)NCc4ccccc4F)C3)ccc21` (centres undefined), “inactive”.
Under `Cc1cccc2c1-c1sc(C(=O)Nc3ccc(F)cc3F)cc1CO2` stands “inactive”; under `COc1cc(C(=O)N(Cc2ccc(C(C)C)cc2)C2CCS(=O)(=O)C2)cc(OC)c1OC` (centres undefined), “inactive”.
Turning to `COc1ccc(-c2onc(C)c2C)cc1S(=O)(=O)NCc1cccs1`, the Potency result is “inactive”.
Under `O=C(NCCc1ccccc1)c1cnc2sc(N3CCCC3)nn2c1=O` stands “inactive”.
For `COc1ccc(-c2nc(Cn3c(=O)cc(C)c4c(C)nn(-c5ccccc5)c43)c(C)o2)c(OC)c1` the value was “inactive”.
For `Cc1ccc(-c2cc(-c3coc4ccccc4c3=O)c3c(n2)-c2cc(Cl)ccc2OC3)cc1` the value was “inactive”; for `O=C(NCCS(=O)(=O)N1CCN(c2ccc(F)cc2)CC1)c1ccccc1Br`, “inactive”; for `COc1ccc(C(F)(F)F)cc1NC(=O)c1sc2nc(-c3cccs3)ccc2c1N`, “inactive”.
As for `CCOc1ccccc1CNC(=O)c1cnc2c(-c3ccc(OCC)c(OCC)c3)c(C)nn2c1C`, the Potency result was “inactive”.
For `CCc1nnc(SCc2c(F)cccc2Cl)c2cc3sccc3n12` the value was “inactive”; for `CCOC(=O)c1c(NC(=O)/C=C/c2ccc(OC)cc2)sc2c1CCC(C)C2` (centres undefined), “inactive”.
In the case of `COc1cccc(CNC(=O)Cn2c(=O)c3cccn3c3ccc(F)cc32)c1OC`, the Potency entry was “inactive”.
For `CC(C)Cn1c(-c2ccc(S(=O)(=O)N3CCOCC3)cc2)csc1=Nc1cc(Cl)ccc1Cl` the value was “inactive”.
